# Test results: the supplement of paper PMC6555819
# What was measured:
# Assay in all cases: PBM binding z-score (relative to random genomic background probes); higher = stronger binding; sequences stand for … in GC…GCGATTGACAGCGTAGAATGAAGG
# [1] = tested on: FXR:RXRa (NR concentration 270 nM, RXRa partner concentration 90 nM)
# Outline: (§1)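 Each nuclear receptor dimer, without ligand, was incubated for 1 h on custom Agilent 4×180K protein-binding microarrays. Binding was detected with antibodies against each partner (one per run), and scanned fluorescence was regression-normalized. The binding z-scores are referenced to random human genomic background probes.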
# [2] = tested on: LXRa:RXRa (NR concentration 270 nM, RXRa partner concentration 90 nM)
# Outline: as §1
# [3] = tested on: LXRa homodimer (NR concentration 270 nM)
# Outline: as §1
# [4] = tested on: LXRb:RXRa (NR concentration 270 nM, RXRa partner concentration 90 nM)
# Outline: as §1
# [5] = tested on: LXRb homodimer (NR concentration 270 nM)
# Outline: as §1
# [6] = tested on: PPARa:RXRa (NR concentration 270 nM, RXRa partner concentration 90 nM)
# Outline: as §1
# [7] = tested on: PPARg:RXRa (NR concentration 180 nM, RXRa partner concentration 90 nM)
# Outline: as §1
# [8] = tested on: PPARg:RXRa 270nM:90nM, anti-RXR (NR concentration 270 nM, RXRa partner concentration 90 nM)
# Outline: as §1
# [9] = tested on: PPARg:RXRa 30nM:10nM, anti-RXR (NR concentration 30 nM, RXRa partner concentration 10 nM)
# Outline: as §1
# [10] = tested on: PPARg:RXRa 90nM:30nM, anti-RXR (NR concentration 90 nM, RXRa partner concentration 30 nM)
# Outline: as §1
# [11] = tested on: PPARg:RXRa DBDmut IVT, anti-RXR (DBD mutation: RXRa K156A/R161A, NR concentration 270 nM, RXRa partner concentration 90 nM)
# Outline: as §1
# [12] = tested on: PPARg:RXRa IVT, anti-PPARg (NR concentration 270 nM, RXRa partner concentration 90 nM)
# Outline: as §1
# [13] = tested on: PPARg DBDmut IVT, anti-PPARg (DBD mutation: PPARg1 K132A/R137A, NR concentration 270 nM)
# Outline: as §1
# [14] = tested on: PPARg homodimer (NR concentration 180 nM)
# Outline: as §1
# [15] = tested on: PXR:RXRa (NR concentration 270 nM, RXRa partner concentration 90 nM)
# Outline: as §1
# [16] = tested on: PXR homodimer (NR concentration 270 nM)
# Outline: as §1
# [17] = tested on: RARa:RXR (NR concentration 270 nM, RXRa partner concentration 90 nM)
# Outline: as §1
# [18] = tested on: RARa homodimer (NR concentration 270 nM)
# Outline: as §1
# [19] = tested on: RARb:RXRa (NR concentration 270 nM, RXRa partner concentration 90 nM)
# Outline: as §1
Sequence,PBM binding z-score [1],PBM binding z-score [2],PBM binding z-score [3],PBM binding z-score [4],PBM binding z-score [5],PBM binding z-score [6],PBM binding z-score [7],PBM binding z-score [8],PBM binding z-score [9],PBM binding z-score [10],PBM binding z-score [11],PBM binding z-score [12],PBM binding z-score [13],PBM binding z-score [14],PBM binding z-score [15],PBM binding z-score [16],PBM binding z-score [17],PBM binding z-score [18],PBM binding z-score [19]
CGGACTAGGTCACCAGGACAGTGAAGAGGTTGGA,3.78,2.23,-0.177,1.34,-0.742,4.41,8.1,6.5,4.18,5.97,7.92,8.27,0.234,1.95,1.24,-0.197,2.09,-0.221,4.15
CGAACTAGGTAAAAGGACAGTGAAAGGCGACGTA,-0.23,-0.378,-0.301,-0.371,-0.583,3.16,5.26,6.57,5.66,7.51,5.32,4.9,0.0504,0.371,-0.425,-0.442,-0.202,-0.518,1.09
CGAACTAGGTCACCAGGACAGTAAAGAGGTTGGA,4.28,2.44,0.233,1.93,0.13,5.1,9.15,7.03,4.73,6.51,8.12,8.87,5.2,2.63,1.66,0.231,2.62,0.29,4.12
CGAACTAGGTCACCGGGACAGTGAAGAGGTTGGA,4.89,2.78,-0.0882,1.89,-0.502,5.58,9.04,7.34,5.02,7.12,7.85,9.13,0.892,2.28,1.79,-0.271,3.2,0.436,4.33
CGAACTAGGTCAAATGACAGTGAAAGGCGACGTA,4.96,3.06,0.264,2.29,0.271,5.2,8.2,6.78,5.35,7.38,7.89,8.48,2.82,2.37,1.34,0.00572,2.23,0.892,4.02
CGAACTAGGTCACAGGACAGTGAAAGGCGACGTA,4.05,2.67,-0.102,1.78,-0.469,5.21,8.8,7.37,4.65,7.31,8.61,8.91,3.67,2.35,1.38,-0.238,2.22,0.616,4.11
CGAAGTAGGTCAAAGGACAGTGAAAGGCGACGTA,4.62,3.33,0.269,2.23,-0.098,5.66,10.5,8.99,8.23,9.73,8.31,8.72,4.59,2.49,1.66,0.0557,2.53,0.312,3.93
CGAACTAGGTCAAAGGAGAGTGAAAGGCGACGTA,3.72,2.61,-0.0759,1.64,-0.486,5.05,8.9,7.8,7.23,8.14,8.02,7.99,0.59,0.681,1.1,-0.124,1.85,-0.114,3.65
CGAACTAGGTCACCCGGACAGTGAAGAGGTTGGA,3.91,2.15,0.102,1.65,0.00893,4.76,8.61,6.77,4.46,6.25,8.23,8.41,0.442,2.42,1.55,0.0197,2.64,0.174,4.22
ATATGTAGGTTAGGGTCTTTCAGAAAGTAGGGAA,1.38,0.75,0.422,1.37,1.11,3.21,4.93,3.87,1.72,3.03,6.29,6.62,2.64,2.25,0.93,1.06,1.2,1.44,0.945
ATATGTAGGTTAGGATCATTCAGAAAGTAGGGAA,0.633,0.786,0.139,0.95,0.084,2.83,3.9,3.07,1.22,2.31,6.17,6.13,1.84,1.69,0.594,0.622,0.758,1.36,0.759
ACATGTAGGTTAGGGTCATTCAGAAAGTAGGGAA,5.38,4.23,1.48,4.58,1.99,5.48,6.68,5.77,3.37,5.57,5.77,5.83,3.59,3.84,4.47,2.63,5.07,1.97,3.61
CGAACTAGGTCACCATGACAGTGAAGAGGTTGGA,3.62,1.88,-0.254,1.49,0.0449,4.95,8.32,6.55,4.64,6.23,7.11,8.4,1.33,1.97,1.4,-0.124,2.42,0.707,4.23
ATATGCAGGTTAGGGTCATTCAGAAAGTAGGGAA,4.84,4.25,0.906,4.2,0.909,5.12,4.09,4.1,1.99,3.4,2.72,3.16,1.24,2.85,4.28,1.51,4.9,1.16,3.4
ATATGTAGTTTAGGGTCATTCAGAAAGTAGGGAA,5.21,4.46,1.76,4.87,2.03,5.14,3.26,3.61,1.72,2.87,1.43,2.8,1.5,2.89,4.68,1.83,5.48,1.75,3.42
CGAACTAGGTCAGCAGGACAGTGAAGAGGTTGGA,1.24,0.718,-0.103,0.384,-0.892,3.76,5.96,5.16,2.12,4.13,7.67,7.57,0.821,0.528,0.361,-0.536,0.95,-0.352,3.61
CGAACTAAGTCAAAGGACAGTGAAAGGCGACGTA,-0.166,-0.175,-0.153,-0.345,-0.704,1.52,2.74,4.16,1.7,3.85,0.998,1.31,0.266,0.434,-0.186,-0.123,0.156,0.0596,1.29
ATATGTAGGTTATGGTCATTCAGAAAGTAGGGAA,1.06,1.36,0.432,1.37,0.916,3.29,4.98,4.06,2.18,3.32,6.83,6.63,2,1.64,0.998,0.449,1.17,1.24,1.4
CGAACTAGGTCACCAGGAGAGTGAAGAGGTTGGA,3.86,2.33,-0.171,1.33,-0.287,4.87,8.26,6.73,4.58,6.24,8.2,8.65,3.69,2.38,1.22,-0.0382,2.45,-0.347,4.04
CGAACTAGGTCAAAGGACAGTGCAAGGCGACGTA,4.07,2.5,0.126,1.63,-0.463,5.41,10.3,8.27,8.02,9.07,7.81,8.11,-0.34,0.639,1.31,-0.108,2.14,-0.256,4.02
CGAACTAGCTCACCAGGACAGTGAAGAGGTTGGA,-0.472,-0.64,-0.125,-0.561,-0.585,-0.517,0.165,-0.517,-0.602,-0.751,0.166,-0.411,0.212,-0.0125,-0.706,-0.202,-0.594,-0.478,-0.409
CGAACTAGGTCAACGGACAGTGAAAGGCGACGTA,3.7,2.16,-0.117,1.22,-0.431,4.75,8.09,6.86,4.42,6.52,8.1,8.37,-0.094,1.63,0.839,-0.0597,1.77,-0.351,3.89
CGAACTAGGGCAAAGGACAGTGAAAGGCGACGTA,-0.161,-0.272,-0.336,-0.481,-1.45,3.45,9.04,7.51,8.13,8.74,7.08,6.68,0.104,0.584,-0.478,-0.625,-0.393,-0.727,2
CGAACTAGGTCACCAGGACAATGAAGAGGTTGGA,3.54,2.55,0.00967,1.74,0.0583,5.41,8.69,6.83,4.53,6.43,7.84,9.01,1.88,1.94,1.49,0.22,2.43,0.0185,4.21
CGAAATAGGTCACCAGGACAGTGAAGAGGTTGGA,5.67,4.08,0.461,3.13,0.187,5.9,8.44,7.47,4.7,6.97,7.94,8.03,1.09,1.95,2.67,0.221,3.82,1.35,4.78
CGAACTAGGTCAAAGGACAGTCAAAGGCGACGTA,4.15,2.73,-0.061,1.89,-0.231,5.68,10.2,8.68,8.42,9.11,8.1,8.4,2.46,1.64,1.39,-0.21,2.49,0.35,3.87
CGAACTAGGTGACCAGGACAGTGAAGAGGTTGGA,-0.0348,-0.436,-0.313,-0.307,-0.898,2.67,3.98,3.34,1.03,1.94,7.15,7,-0.325,-0.217,-0.13,-0.15,0.228,-0.394,0.744
ATATGTAGATTAGGGTCATTCAGAAAGTAGGGAA,4.07,3.39,0.828,4.21,1.27,4.91,3.51,3.48,1.4,2.69,1.94,2.96,1.38,2.2,3.84,1.24,4.48,1.28,2.92
ATGTGTAGGTTAGGGTCATTCAGAAAGTAGGGAA,5.11,4.15,1.8,4.76,2.68,5.13,4.57,4.47,2.37,3.65,2.92,3.98,1.73,3.73,4.68,3.2,5.25,2.44,3.87
CGAACTAGGTCAAAGGATAGTGAAAGGCGACGTA,3.37,2.22,-0.4,1.58,-0.272,4.93,8.97,7.71,6.95,8.35,8.11,8.26,0.867,1.36,1,-0.152,1.9,0.167,3.62
